# Assays:
# Experiment in all cases: DAPPL (digital affinity profiling via proximity ligation, sequencing); 10 mM Tris-HCl pH 7.5, 50 mM NaCl, 1 mM DTT, 4% glycerol, room temperature, 30 min; GST-TFs on glutathione beads, 16-mer random dsDNA library, 0.1% formaldehyde crosslink after washing; high values mean tight binding
# FEV = biological target: T1, FEV (Homo sapiens, UniProt Q99581 1-238); conditions: protein: recombinant; tags: N-terminal GST; dsDNA, one strand shown
# T1 sequence: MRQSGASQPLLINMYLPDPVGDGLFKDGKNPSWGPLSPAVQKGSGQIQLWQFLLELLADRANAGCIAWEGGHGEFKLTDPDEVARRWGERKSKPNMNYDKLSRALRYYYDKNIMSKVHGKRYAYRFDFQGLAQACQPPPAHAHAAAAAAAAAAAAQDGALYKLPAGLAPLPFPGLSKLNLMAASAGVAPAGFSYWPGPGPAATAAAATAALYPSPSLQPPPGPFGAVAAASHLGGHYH
# Outline: (§1)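 Beads coated with glutathione captured GST-fused human transcription factors that had been expressed in yeast, and the factors were then given DNA barcodes and pooled with a tag-only sample. The pools were incubated with 200 nmole of a random double-stranded 16-mer DNA library in Tris/NaCl/DTT/glycerol buffer for 30 min at room temperature, washed, crosslinked with 0.1% formaldehyde and proximity-ligated with BsaI/T4 ligase at 37 °C for 1 h. PCR amplification and Illumina NextSeq500 sequencing came last. Binding signal is each hexamer's read frequency for a factor divided by its frequency for the tag-only sample.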
# ETV5 = ETV5 (Homo sapiens, UniProt P41161 1-510); conditions: protein: recombinant; tags: N-terminal GST; dsDNA, one strand shown
# Outline: as §1
# HSF1 = HSF1 (Homo sapiens, UniProt Q00613 1-529); conditions: protein: recombinant; tags: N-terminal GST; chain copies: 3; dsDNA, one strand shown
# Outline: as §1
# SPIC = biological target: T2, SPIC (Homo sapiens, UniProt Q8N5J4 1-248); conditions: protein: recombinant; tags: N-terminal GST; dsDNA, one strand shown
# T2 sequence: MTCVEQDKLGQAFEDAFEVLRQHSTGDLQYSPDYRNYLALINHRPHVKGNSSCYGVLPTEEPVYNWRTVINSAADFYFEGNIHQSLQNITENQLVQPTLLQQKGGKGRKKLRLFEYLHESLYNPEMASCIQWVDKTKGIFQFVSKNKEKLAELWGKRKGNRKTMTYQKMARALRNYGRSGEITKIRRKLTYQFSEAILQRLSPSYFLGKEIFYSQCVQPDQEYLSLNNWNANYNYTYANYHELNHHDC
# Outline: as §1
# ELF4 = ELF4 (Homo sapiens, UniProt Q99607 1-663); conditions: protein: recombinant; tags: N-terminal GST; dsDNA, one strand shown
# Outline: as §1
# ELK4 = biological target: T3, ELK4 (Homo sapiens, UniProt P28324-2 1-405); conditions: protein: recombinant; tags: N-terminal GST; dsDNA, one strand shown
# T3 sequence: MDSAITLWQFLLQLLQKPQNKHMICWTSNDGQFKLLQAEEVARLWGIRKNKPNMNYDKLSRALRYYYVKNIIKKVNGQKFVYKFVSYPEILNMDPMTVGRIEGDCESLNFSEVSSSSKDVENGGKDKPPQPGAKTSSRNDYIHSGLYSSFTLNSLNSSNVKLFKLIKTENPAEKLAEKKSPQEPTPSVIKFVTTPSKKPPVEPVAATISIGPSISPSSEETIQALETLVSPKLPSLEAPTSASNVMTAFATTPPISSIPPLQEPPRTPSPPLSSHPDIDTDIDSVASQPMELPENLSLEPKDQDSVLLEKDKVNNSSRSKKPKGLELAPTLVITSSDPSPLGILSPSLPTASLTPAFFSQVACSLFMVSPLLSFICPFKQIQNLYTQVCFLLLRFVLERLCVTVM
# Outline: as §1
# ETV2 = biological target: T4, ETV2 (Homo sapiens, UniProt O00321 1-342); conditions: protein: recombinant; tags: N-terminal GST; dsDNA, one strand shown
# T4 sequence: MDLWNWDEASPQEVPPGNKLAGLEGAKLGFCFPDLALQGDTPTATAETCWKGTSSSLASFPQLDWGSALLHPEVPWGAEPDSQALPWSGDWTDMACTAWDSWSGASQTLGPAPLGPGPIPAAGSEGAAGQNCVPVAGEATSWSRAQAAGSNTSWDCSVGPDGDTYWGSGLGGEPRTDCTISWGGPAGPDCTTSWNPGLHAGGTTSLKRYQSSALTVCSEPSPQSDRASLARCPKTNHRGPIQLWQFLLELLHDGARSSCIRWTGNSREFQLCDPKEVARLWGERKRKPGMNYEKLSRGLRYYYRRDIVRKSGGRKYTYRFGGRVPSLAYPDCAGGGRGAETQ
# Outline: as §1
# ELF3 = biological target: T5, ELF3 (Homo sapiens, UniProt P78545 1-371); conditions: protein: recombinant; tags: N-terminal GST; dsDNA, one strand shown
# T5 sequence: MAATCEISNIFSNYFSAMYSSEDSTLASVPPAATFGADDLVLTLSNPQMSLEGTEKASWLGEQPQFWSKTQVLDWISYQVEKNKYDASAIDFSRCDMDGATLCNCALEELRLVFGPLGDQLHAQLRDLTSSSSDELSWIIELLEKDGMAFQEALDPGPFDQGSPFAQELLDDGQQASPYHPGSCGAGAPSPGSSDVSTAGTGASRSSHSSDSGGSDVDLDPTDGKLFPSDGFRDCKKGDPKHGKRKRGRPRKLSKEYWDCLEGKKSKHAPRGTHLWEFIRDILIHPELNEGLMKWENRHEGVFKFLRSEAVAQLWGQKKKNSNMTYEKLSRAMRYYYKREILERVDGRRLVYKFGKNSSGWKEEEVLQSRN
# Outline: as §1
# CRX = CRX (Homo sapiens, UniProt O43186 1-299); conditions: protein: recombinant; tags: N-terminal GST; dsDNA, one strand shown
# Outline: as §1
# ETV1 = ETV1 (Homo sapiens, UniProt P50549 1-477); conditions: protein: recombinant; tags: N-terminal GST; dsDNA, one strand shown
# Outline: as §1
# ERF = biological target: T6, ERF (Homo sapiens, UniProt P50548 1-548); conditions: protein: recombinant; tags: N-terminal GST; dsDNA, one strand shown
# T6 sequence: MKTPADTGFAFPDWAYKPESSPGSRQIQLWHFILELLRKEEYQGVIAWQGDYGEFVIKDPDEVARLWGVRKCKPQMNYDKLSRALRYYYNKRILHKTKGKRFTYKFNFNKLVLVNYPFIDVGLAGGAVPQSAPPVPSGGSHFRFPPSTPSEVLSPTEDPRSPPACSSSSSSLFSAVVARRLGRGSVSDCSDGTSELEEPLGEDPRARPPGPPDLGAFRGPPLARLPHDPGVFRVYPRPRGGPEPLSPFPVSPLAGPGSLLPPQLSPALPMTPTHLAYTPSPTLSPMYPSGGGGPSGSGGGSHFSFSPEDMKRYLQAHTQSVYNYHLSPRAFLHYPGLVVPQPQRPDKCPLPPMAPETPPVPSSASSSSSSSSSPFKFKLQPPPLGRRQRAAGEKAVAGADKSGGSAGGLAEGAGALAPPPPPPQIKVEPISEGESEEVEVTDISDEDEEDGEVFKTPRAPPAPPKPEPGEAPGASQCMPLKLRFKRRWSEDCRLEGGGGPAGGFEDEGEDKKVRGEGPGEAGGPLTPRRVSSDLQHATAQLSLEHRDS
# Outline: as §1
# ETV3L = biological target: T7, ETV3L (Homo sapiens, UniProt Q6ZN32 1-361); conditions: protein: recombinant; tags: N-terminal GST; dsDNA, one strand shown
# T7 sequence: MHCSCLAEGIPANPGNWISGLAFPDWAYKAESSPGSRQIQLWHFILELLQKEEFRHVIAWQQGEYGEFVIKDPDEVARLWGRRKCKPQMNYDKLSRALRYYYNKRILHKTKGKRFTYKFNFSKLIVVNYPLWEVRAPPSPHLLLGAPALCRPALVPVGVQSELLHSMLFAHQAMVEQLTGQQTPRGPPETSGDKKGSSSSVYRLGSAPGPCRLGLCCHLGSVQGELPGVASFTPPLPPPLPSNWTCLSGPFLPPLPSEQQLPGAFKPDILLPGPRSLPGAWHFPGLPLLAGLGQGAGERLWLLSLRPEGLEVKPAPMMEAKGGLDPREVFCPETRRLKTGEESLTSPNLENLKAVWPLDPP
# Outline: as §1
# ETS2 = biological target: T8, ETS2 (Homo sapiens, UniProt P15036 1-469); conditions: protein: recombinant; tags: N-terminal GST; dsDNA, one strand shown
# T8 sequence: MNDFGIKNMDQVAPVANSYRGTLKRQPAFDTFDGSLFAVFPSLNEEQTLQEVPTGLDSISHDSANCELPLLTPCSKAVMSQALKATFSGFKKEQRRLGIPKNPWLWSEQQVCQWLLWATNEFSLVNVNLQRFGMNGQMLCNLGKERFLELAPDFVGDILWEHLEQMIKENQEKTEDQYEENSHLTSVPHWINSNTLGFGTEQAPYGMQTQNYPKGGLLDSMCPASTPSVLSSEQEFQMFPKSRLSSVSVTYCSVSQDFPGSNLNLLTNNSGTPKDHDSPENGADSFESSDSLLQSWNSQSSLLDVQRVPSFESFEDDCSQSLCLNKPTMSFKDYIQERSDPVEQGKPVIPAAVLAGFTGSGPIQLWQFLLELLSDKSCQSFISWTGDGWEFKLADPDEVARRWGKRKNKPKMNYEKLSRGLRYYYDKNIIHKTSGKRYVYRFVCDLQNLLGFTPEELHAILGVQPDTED
# Outline: as §1
# SPDEF = biological target: T9, SPDEF (Homo sapiens, UniProt O95238 1-335); conditions: protein: recombinant; tags: N-terminal GST; dsDNA, one strand shown
# T9 sequence: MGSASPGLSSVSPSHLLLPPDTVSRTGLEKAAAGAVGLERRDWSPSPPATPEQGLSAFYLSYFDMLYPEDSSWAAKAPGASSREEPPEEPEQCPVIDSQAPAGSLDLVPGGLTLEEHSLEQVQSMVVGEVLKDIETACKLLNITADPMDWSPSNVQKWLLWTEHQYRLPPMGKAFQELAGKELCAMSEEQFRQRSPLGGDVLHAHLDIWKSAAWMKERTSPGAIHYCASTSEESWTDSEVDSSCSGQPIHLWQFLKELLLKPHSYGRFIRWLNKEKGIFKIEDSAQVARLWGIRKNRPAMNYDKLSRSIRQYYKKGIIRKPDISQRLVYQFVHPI
# Outline: as §1
# ETV7 = biological target: T10, ETV7 (Homo sapiens, UniProt Q9Y603 1-341); conditions: protein: recombinant; tags: N-terminal GST; dsDNA, one strand shown
# T10 sequence: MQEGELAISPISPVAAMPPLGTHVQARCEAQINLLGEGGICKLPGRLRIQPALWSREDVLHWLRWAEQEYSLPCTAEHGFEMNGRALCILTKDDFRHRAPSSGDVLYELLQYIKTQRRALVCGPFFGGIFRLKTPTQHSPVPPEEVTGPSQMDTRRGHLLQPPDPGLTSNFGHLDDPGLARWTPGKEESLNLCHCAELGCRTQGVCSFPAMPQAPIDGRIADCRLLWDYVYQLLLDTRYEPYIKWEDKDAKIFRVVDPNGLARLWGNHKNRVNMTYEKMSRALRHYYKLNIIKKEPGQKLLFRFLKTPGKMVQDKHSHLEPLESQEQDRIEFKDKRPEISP
# Outline: as §1
# ELF5 = biological target: T11, ELF5 (Homo sapiens, UniProt Q9UKW6-2 1-255); conditions: protein: recombinant; tags: N-terminal GST; dsDNA, one strand shown
# T11 sequence: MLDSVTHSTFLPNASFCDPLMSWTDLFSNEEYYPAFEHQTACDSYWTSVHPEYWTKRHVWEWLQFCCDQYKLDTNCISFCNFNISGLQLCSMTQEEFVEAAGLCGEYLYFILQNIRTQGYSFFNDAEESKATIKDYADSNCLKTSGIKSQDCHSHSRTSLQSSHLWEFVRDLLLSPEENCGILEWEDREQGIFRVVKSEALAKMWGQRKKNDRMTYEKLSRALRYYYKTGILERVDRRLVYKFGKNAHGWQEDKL
# Outline: as §1
# ETV3 = biological target: T12, ETV3 (Homo sapiens, UniProt P41162-2 1-143); conditions: protein: recombinant; tags: N-terminal GST; dsDNA, one strand shown
# T12 sequence: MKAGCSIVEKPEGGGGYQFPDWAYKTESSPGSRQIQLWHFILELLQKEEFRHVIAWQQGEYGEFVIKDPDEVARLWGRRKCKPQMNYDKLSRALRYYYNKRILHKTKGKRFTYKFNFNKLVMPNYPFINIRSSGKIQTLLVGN
# Outline: as §1
# ETV6 = ETV6 (Homo sapiens, UniProt P41212 1-452); conditions: protein: recombinant; tags: N-terminal GST; dsDNA, one strand shown
# Outline: as §1
# Sequence of HSF1 (Q00613 whole entry): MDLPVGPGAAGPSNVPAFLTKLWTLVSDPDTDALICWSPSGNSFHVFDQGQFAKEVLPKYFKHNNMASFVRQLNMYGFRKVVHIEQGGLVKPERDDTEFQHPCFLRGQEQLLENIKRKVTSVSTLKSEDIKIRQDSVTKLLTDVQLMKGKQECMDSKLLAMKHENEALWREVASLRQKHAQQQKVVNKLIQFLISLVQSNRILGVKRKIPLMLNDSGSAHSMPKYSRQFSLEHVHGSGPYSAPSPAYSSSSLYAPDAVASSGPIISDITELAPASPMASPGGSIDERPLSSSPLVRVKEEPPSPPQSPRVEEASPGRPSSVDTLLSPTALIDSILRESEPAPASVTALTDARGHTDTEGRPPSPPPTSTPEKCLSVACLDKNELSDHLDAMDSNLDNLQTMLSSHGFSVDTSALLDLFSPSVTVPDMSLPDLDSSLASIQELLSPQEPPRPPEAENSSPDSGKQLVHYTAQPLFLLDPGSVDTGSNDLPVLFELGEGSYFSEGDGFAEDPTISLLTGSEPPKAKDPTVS
# Sequence of ETV1 (P50549 whole entry): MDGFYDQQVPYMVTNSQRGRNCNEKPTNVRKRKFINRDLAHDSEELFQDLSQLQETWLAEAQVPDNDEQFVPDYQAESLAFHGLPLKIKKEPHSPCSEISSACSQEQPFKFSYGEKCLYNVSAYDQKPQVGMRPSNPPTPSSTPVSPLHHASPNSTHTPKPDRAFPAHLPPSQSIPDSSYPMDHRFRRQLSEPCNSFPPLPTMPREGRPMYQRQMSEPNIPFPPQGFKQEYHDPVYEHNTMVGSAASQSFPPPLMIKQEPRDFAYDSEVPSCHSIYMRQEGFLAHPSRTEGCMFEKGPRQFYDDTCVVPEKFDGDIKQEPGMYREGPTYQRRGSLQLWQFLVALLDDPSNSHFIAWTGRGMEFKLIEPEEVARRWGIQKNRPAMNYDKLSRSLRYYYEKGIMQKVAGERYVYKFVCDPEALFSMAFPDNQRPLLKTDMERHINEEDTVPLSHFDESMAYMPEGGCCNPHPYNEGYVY
# Sequence of ETV5 (P41161 whole entry): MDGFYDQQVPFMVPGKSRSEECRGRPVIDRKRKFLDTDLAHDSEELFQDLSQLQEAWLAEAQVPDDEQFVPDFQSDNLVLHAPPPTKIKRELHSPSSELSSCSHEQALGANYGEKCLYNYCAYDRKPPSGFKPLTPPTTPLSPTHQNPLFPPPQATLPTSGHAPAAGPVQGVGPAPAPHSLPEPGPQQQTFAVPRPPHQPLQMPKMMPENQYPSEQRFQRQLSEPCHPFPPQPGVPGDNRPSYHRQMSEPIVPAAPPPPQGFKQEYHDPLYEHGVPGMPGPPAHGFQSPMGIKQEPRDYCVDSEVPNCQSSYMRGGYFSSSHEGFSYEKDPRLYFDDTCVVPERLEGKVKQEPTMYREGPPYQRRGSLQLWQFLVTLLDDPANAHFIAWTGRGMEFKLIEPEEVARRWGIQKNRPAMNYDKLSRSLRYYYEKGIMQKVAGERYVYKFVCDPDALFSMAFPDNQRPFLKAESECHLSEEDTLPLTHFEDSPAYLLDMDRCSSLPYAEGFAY
# Sequence of CRX (O43186 whole entry): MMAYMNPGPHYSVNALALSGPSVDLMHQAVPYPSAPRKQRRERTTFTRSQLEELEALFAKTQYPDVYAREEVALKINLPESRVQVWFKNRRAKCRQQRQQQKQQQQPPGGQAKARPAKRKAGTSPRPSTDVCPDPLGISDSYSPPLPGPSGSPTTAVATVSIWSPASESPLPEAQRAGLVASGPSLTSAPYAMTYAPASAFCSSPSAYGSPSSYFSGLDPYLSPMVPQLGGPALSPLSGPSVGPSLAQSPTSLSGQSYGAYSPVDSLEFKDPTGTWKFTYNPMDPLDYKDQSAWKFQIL
# Sequence of ETV6 (P41212 whole entry): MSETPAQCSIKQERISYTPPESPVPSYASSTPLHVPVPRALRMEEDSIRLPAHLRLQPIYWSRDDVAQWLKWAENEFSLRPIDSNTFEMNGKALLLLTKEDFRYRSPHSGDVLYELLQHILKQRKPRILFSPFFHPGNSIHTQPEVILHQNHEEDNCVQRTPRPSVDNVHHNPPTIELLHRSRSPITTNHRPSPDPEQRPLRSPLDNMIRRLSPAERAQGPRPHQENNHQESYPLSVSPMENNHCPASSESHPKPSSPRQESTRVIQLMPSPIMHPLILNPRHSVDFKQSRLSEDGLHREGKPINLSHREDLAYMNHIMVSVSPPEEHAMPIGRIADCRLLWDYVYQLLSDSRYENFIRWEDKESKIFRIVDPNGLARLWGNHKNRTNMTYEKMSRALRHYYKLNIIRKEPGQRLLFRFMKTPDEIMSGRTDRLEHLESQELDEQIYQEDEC
# Sequence of ELF4 (Q99607 whole entry): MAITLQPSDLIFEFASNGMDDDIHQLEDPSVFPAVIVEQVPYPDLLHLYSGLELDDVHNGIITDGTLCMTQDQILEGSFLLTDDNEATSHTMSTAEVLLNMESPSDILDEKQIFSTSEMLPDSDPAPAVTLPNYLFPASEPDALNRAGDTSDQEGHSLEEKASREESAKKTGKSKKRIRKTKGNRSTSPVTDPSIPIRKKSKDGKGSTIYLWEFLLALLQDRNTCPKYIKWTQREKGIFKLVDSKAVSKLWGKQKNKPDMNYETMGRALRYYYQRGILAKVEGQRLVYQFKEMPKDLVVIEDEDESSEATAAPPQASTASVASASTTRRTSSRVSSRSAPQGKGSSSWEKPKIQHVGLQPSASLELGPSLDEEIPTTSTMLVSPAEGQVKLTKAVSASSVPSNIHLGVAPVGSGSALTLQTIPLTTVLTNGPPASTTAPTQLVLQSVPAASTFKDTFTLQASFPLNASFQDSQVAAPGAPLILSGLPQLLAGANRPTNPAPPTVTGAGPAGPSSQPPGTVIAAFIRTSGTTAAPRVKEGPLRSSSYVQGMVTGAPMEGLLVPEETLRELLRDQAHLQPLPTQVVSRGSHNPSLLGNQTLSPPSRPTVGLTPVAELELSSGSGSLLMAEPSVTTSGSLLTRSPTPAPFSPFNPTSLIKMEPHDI
sequence,measurement,setting,value
CTAATT,binding signal,FEV,"1.35 fold enrichment (6-mer frequency, TF over GST control)"
same,binding signal,ETV5,"1.28 fold enrichment (6-mer frequency, TF over GST control)"
same,binding signal,HSF1,"1.47 fold enrichment (6-mer frequency, TF over GST control)"
same,binding signal,SPIC,"1.46 fold enrichment (6-mer frequency, TF over GST control)"
same,binding signal,ELF4,"1.38 fold enrichment (6-mer frequency, TF over GST control)"
same,binding signal,ELK4,"1.27 fold enrichment (6-mer frequency, TF over GST control)"
same,binding signal,ETV2,"1.57 fold enrichment (6-mer frequency, TF over GST control)"
same,binding signal,ELF3,"1.48 fold enrichment (6-mer frequency, TF over GST control)"
same,binding signal,CRX,"2.09 fold enrichment (6-mer frequency, TF over GST control)"
same,binding signal,ETV1,"1.26 fold enrichment (6-mer frequency, TF over GST control)"
same,binding signal,ERF,"1.27 fold enrichment (6-mer frequency, TF over GST control)"
same,binding signal,ETV3L,"1.23 fold enrichment (6-mer frequency, TF over GST control)"
same,binding signal,ETS2,"1.37 fold enrichment (6-mer frequency, TF over GST control)"
same,binding signal,SPDEF,"1.17 fold enrichment (6-mer frequency, TF over GST control)"
same,binding signal,ETV7,"1.23 fold enrichment (6-mer frequency, TF over GST control)"
same,binding signal,ELF5,"1.22 fold enrichment (6-mer frequency, TF over GST control)"
same,binding signal,ETV3,"1.19 fold enrichment (6-mer frequency, TF over GST control)"
same,binding signal,ETV6,"1.33 fold enrichment (6-mer frequency, TF over GST control)"

# From publication PMC7862700, “An all-to-all approach to the identification of sequence-specific readers for epigenetic DNA modifications on cytosine”
